High-throughput results: PubChem, National Center for Advancing Translational Sciences (NCATS)
Pf growth 96h – Primary qHTS for delayed death inhibitors of the malarial parasite plastid, 96 hour incubation; hit rate 6.9% among 320,000; Potency, µM (titrated, usually from 28.7 µM), actives largely listed as inhibitors; P. falciparum luciferase reporter growth, 96 h
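P. falciparum expressing integrated firefly luciferase grown in erythrocytes (2% hematocrit, 0.05% parasitemia final) with compounds for 96 hours at 37 C, 5% CO2. Growth inhibition read as loss of luminescence after adding luciferase detection reagent.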
HCV inh – qHTS Assay for Inhibitors of Hepatitis C Virus (HCV); Huh7.5.1 HCVcc-Cre infection, luciferase reporter, 44 h; Potency, µM (highest dose often 41.8 µM), hits mostly inhibitors; hit rate 3.4% among 340,000
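Seed cells (1,000/well) for 4 h; treat with compound and infect with HCVcc-Cre, moi about 0.5. Incubate 44 h, then detect luciferase activity.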
Shiga toxin inh – A qHTS for Small Molecule Inhibitors of Shiga Toxin; Vero cells, Shiga toxin protein synthesis inhibition reporter; inhibition, % at 38.7 µM; hit rate 9.2% among 290,000; AID 2315, 2010; in the data active = inhibition mostly above about 28%, no sharp cut-off; inactive = mostly below about 43%
AMA1-RON2 inh – qHTS for Inhibitors of AMA1-RON; Towards Development of Antimalarial Drug Lead: Primary Screen. hit rate 0.2% among 360,000. Plasmodium falciparum AMA1 (3D7) - RON2 peptide interaction. Potency, µM (highest dose often 58.2 µM), most hits filed as inhibitors. AlphaScreen AMA1-biotinylated RON2 peptide binding; note: nearly all actives have a fitted effect of over 45% in size
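AMA1 (3D7) with his tag at 25 nM final met compounds first, then biotinylated RON2 peptide at 25 nM; detection used donor plus acceptor beads, 10 µg/mL apiece, read by AlphaScreen after 30 min at room temperature.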
CHX counter – Cycloheximide Counterscreen for Small Molecule Inhibitors of Shiga Toxin | cell reporter, cycloheximide protein synthesis inhibition counterscreen | max response, % | hit rate 12% among 300,000 | AID 2314, 2010; in the data active = max response mostly above about 13%, no sharp cut-off; inactive = mostly below about 14%; note: read at 38.3 µM for the half of the compounds with a filed dose
Pf growth 48h – Primary qHTS for delayed death inhibitors of the malarial parasite plastid, 48 hour incubation | hit rate 5.9% among 310,000 | Potency, µM (top dose mostly 28.7 µM), most hits filed as inhibitors | P. falciparum luciferase growth in erythrocytes, 48 h
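In quantitative HTS format, infected erythrocytes bearing luciferase-reporter parasites were treated for a single generation at 37 C. Luminescence after adding detection reagent served as the growth measure.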
Each line names hits and unclear results; the compound was inactive in the other large screens. In the library only some 21% were active in any assay of this set; here they are far more common. Unless noted, calls come from the whole dose curve; as a rule, active = well fitted curve in the direction sought with a large enough effect; inconclusive = small, poorly fitted or top-dose-only effect, or another doubt; inactive = no such curve, though single readings can be large; an effect the other way counts as inactive or inconclusive.

CCOCc1c(C(=O)N2CCN(CC(=O)Nc3ccc(F)cc3)CC2)oc2ccccc12	Pf growth 96h inconclusive, Pf growth 48h inconclusive (no result: Shiga toxin inh, CHX counter)
COC(=O)[C@H](Cc1c[nH]c2ccccc12)NC(=O)NCc1ccc(OC)c(OC)c1	none
COC1CCCCC1Nc1cc(C)cc(C)c1 (configuration not stated)	Pf growth 96h 13µM (no result: Pf growth 48h)
COc1cc(/C=C2\SC(N)=NC2=O)ccc1O	HCV inh inconclusive
Cc1cccc(C(=O)NC2C(=O)NNC2c2ccc(Cl)cc2)c1 (configuration not stated)	Pf growth 96h inconclusive
COc1cccc(OCc2nc(-c3cccc([N+](=O)[O-])c3)no2)c1	AMA1-RON2 inh inconclusive, CHX counter 25
NC1=NC(c2ccc(Cl)cc2)N(c2ccc(S(N)(=O)=O)cc2)C(N)=N1 (configuration not stated)	Pf growth 96h 9.28µM, Pf growth 48h inconclusive
Cc1ccc(N2CC(C(N)=O)CC2=O)cc1 (configuration not stated)	none
O=C(N/N=C/c1cc([N+](=O)[O-])ccc1O)c1cc(-c2ccccc2)nc2ccccc12	HCV inh inconclusive, Pf growth 48h 2.9µM
CC(CCc1ccccc1)NC(=O)C(=O)Nc1ccccc1 (configuration not stated)	HCV inh inconclusive, Shiga toxin inh 99.8, CHX counter 55.6
O=C(CSc1ccc(-c2ccccn2)nn1)Nc1ccc(F)cc1F	Pf growth 96h inconclusive, AMA1-RON2 inh inconclusive
Cn1cnc(C(=O)N2CCc3ccccc3C2)c1C(=O)N1CCc2ccccc2C1	none (no result: Pf growth 96h, Shiga toxin inh, CHX counter, Pf growth 48h)
CCOc1ccc(/C=C/C(=O)Oc2ccc(OC)cc2)cc1	Pf growth 96h inconclusive, Pf growth 48h inconclusive
COc1ccc(Oc2c(C(F)(F)F)oc3cc(OCC(=O)O)ccc3c2=O)cc1	Pf growth 96h 9.3µM
CCCCNC(=O)C1CC(=O)N(CCc2ccc(C)cc2)C1 (configuration not stated)	none
CCC(=O)N1CCC1(C)C(=O)Nc1nccs1 (configuration not stated)	none (no result: Pf growth 96h, HCV inh, Shiga toxin inh, CHX counter, Pf growth 48h)
CS(=O)(=O)c1ccc(-c2nnc(NC(=O)c3ccc(S(=O)(=O)N4CCCC4)cc3)o2)cc1	Pf growth 96h 7.4µM, Pf growth 48h 13µM (no result: Shiga toxin inh, CHX counter)
O=C(N/N=C/c1cccc([N+](=O)[O-])c1)c1cc2ccccc2o1	Pf growth 96h inconclusive, HCV inh 11µM
CCCC(C)CO (configuration not stated)	none (no result: Shiga toxin inh, CHX counter)
CC1(C(=O)N2CCC(CO)(Cc3cccc(C(F)(F)F)c3)CC2)CC1	Pf growth 96h 16.5µM
Cc1onc(-c2ccccc2Cl)c1C(=O)N[C@@H](C)c1ccccc1	none (no result: Pf growth 96h, Shiga toxin inh, CHX counter, Pf growth 48h)
CCOC(=O)Nc1ccc(Oc2ccccc2)cc1	Pf growth 96h inconclusive, Shiga toxin inh 121, CHX counter 36
CC(C)(C)OC(=O)NCCCCCNC(=O)c1[nH]cnc1C(=O)Nc1ccc(Cl)cc1	Pf growth 96h inconclusive, HCV inh 35.5µM, Pf growth 48h 10.4µM (no result: Shiga toxin inh, CHX counter)
CCOC(=O)c1c(S(=O)(=O)NCC(=O)Nc2cc(C)ccc2OC)c(C)n(C)c1C	Pf growth 96h 9.3µM
Oc1[nH]c2ccc(Br)cc2c1N=Nc1ccc(F)cc1	none
Cc1cc(C)n(-c2ccc(C(=O)Nc3nc4ccccc4s3)cc2)n1	HCV inh inconclusive, CHX counter 19.8
CN(C)Cc1ccc(O)c(CCc2ccccc2)n1	Pf growth 48h 5.2µM
CN(C)CCn1c(NC(=O)c2ccc(Cl)cc2)nc2ccccc21	Shiga toxin inh 89.0, CHX counter 38.3, Pf growth 48h inconclusive (no result: Pf growth 96h)
CC[n+]1c(/C=C/C=C/N(C(C)=O)c2ccccc2)sc2cc(OC)ccc21	HCV inh inconclusive, AMA1-RON2 inh inconclusive, Pf growth 48h 9.3µM
N#CC1(c2ccccc2)CCN(C2CC(=O)N(c3cccc(F)c3)C2=O)CC1 (configuration not stated)	Pf growth 96h 8.3µM
Cc1ccccc1OCC(=O)NCC(=O)OCc1ccc(Br)cc1	Pf growth 96h inconclusive
CC(C)(C)c1ccc(S(=O)(=O)N2CCCCC2)cc1	Pf growth 96h 12µM, Pf growth 48h inconclusive
COc1ccc(C(=O)Nc2nnc(SCC(=O)Nc3ccc(NC(C)=O)cc3)s2)c(OC)c1	Shiga toxin inh 118.8, CHX counter 48.1
CNC(=O)N1c2ccccc2CCc2ccccc21	Pf growth 96h inconclusive, Pf growth 48h inconclusive
O=C(COc1ccc(Br)cc1)NNC(=O)c1cc(S(=O)(=O)N2CCOCC2)ccc1Cl	none (no result: Pf growth 96h, Shiga toxin inh, CHX counter, Pf growth 48h)
Cc1nc2ccc(C(=O)N(C)Cc3ccco3)cn2c1N(C)CC1CCCCC1	none (no result: Pf growth 96h, HCV inh, Shiga toxin inh, CHX counter, Pf growth 48h)
O=c1[nH]c(C2CCCN(S(=O)(=O)c3ccccc3)C2)nc2c1nnn2Cc1ccccc1F (configuration not stated)	Pf growth 48h 10µM
CCOC(=O)c1ccccc1NC(=O)Cn1cnc2c(cnn2C(C)(C)C)c1=O	Pf growth 96h inconclusive
CCCCSc1nc2sc3c(c2c(=O)[nH]1)CC(C)(CC)OC3 (configuration not stated)	Pf growth 48h inconclusive
COc1ccccc1NC(=O)COC(=O)c1c(C)nn(-c2ccccc2)c1C	HCV inh 14µM (no result: Shiga toxin inh, CHX counter)
COc1ccc(-c2cc(NC=O)c3ncc(-c4cnn(C)c4)n3c2)cc1	none (no result: Pf growth 96h, HCV inh, Shiga toxin inh, CHX counter, Pf growth 48h)
O=C(NCc1cccnc1)c1cccc(F)c1	none (no result: Pf growth 96h)
O=c1[nH]c(C2CCCN(S(=O)(=O)c3ccccc3)C2)nc2c1nnn2Cc1ccccc1 (configuration not stated)	Pf growth 48h 10µM
O=C(N/N=C/c1cccc2ccccc12)c1cc2ccccc2o1	HCV inh inconclusive
c1ccc(-c2ccccc2OCCN2CCCC2)cc1	Pf growth 96h 13.1µM
Cc1c(-c2ccn[nH]2)cc(NC(=O)c2ccc(Cl)cc2)c(=O)n1N	none
CCCCn1nnc(NC(=O)c2ccc(-c3cccc([N+](=O)[O-])c3)o2)n1	none (no result: HCV inh, AMA1-RON2 inh)
COc1ccc(OC)c(NC2c3ccccc3C(=O)N2Cc2ccc3c(c2)OCO3)c1 (configuration not stated)	Pf growth 96h inconclusive, AMA1-RON2 inh 15.8µM (no result: Pf growth 48h)
COc1ccc(NC(=O)c2ccc3c(=O)n4c(nc3c2)CCCCC4)cc1	HCV inh inconclusive, CHX counter 21.3
Cc1c(Cl)cccc1NC(=O)CN1C(=O)CSc2ncccc21	Pf growth 96h inconclusive (no result: HCV inh, AMA1-RON2 inh, Pf growth 48h)
O=C(c1cc[n+]([O-])cc1)N1CCCC(N2CCN(c3cccc(C(F)(F)F)c3)CC2)C1 (configuration not stated)	Pf growth 96h inconclusive, Pf growth 48h 11.7µM (no result: HCV inh)
